Here are results for 176 sequences from PMC10668032, “Altered binding affinity of SIX1-Q177R correlates with enhanced WNT5A and WNT pathway effector expression in Wilms tumor”.

In all, about 33,000 sequences were measured (“e-score”: median about -0.05, highest 2% from about 0.38 on). Shown is part of a subset that was picked to be rich in the highest values.

The assay deals with T1, SIX1-Q177R homeodomain (human, UniProt Q15475 108-198, Q177R).
T1 sequence: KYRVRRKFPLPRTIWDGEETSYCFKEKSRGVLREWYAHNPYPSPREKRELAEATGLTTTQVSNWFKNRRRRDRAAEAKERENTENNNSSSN
The assay is described as follows: universal protein binding microarray; Universal all-10-mer PBM (8x60K, AMADID 030236), 300 nM GST-tagged protein, Alexa Fluor 488 anti-GST; buffer, salt, pH and temperature not stated (as in Berger); high values mean tight binding. The note with it: protein: ivt; tags: N-terminal GST; dsDNA, one strand shown. In a few lines:
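Binding of GST-tagged homeodomains is given as 8-mer E-scores from the Universal PBM Analysis Suite. The proteins were produced by in vitro transcription/translation, quantified by anti-GST western blot against a recombinant GST standard curve, and applied in duplicate at 300 nM final concentration to universal 'all 10-mer' protein binding microarrays (8×60K format).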
Turning to TGTCCTAA, the binding signal stood at 0.241 ± 0.0454 E-score.
On to GTAACATA, for which the binding signal was 0.196 ± 0.0373 E-score.
With ACACCTGC the figure was 0.4582 ± 0.00372 E-score; with ATGGTACA, 0.18 ± 0.0214 E-score; with CTTCTACA, 0.161 ± 0.0182 E-score.
As for ACCGAACA, the binding signal was found to be 0.196 ± 0.0386 E-score.
Then TAAGGGTA, with 0.163 ± 0.0467 E-score; and GGACACAC, with 0.382 ± 0.0328 E-score.
Then GCAATACC, with 0.166 ± 0.00689 E-score; and GGTATCTA, with 0.216 ± 0.0361 E-score; and GTATACAA, with 0.155 ± 0.0122 E-score.
With CGCACTAC the figure was 0.152 ± 0.0379 E-score; with CTTGTACA, 0.154 ± 0.0493 E-score.
As to ACCACAGT, the binding signal worked out at 0.22 ± 0.00384 E-score.
CAAGTACA: the binding signal came to 0.207 ± 0.0357 E-score.
With ATCTGACA the figure was 0.275 ± 0.0351 E-score.
Then GAAGGACA, with 0.176 ± 0.0303 E-score; and CACTCATG, with 0.244 ± 0.00471 E-score; and CAACACGC, with 0.363 ± 0.0087 E-score.
Turning to TATTGACA, the binding signal was 0.194 ± 0.0479 E-score.
Then CACCATCA, with 0.231 ± 0.0313 E-score; and AGATTACA, with 0.23 ± 0.00802 E-score; and CGGAGTCA, with 0.356 ± 0.0051 E-score.
Then ATGAGACA, with 0.159 ± 0.0072 E-score; and ACCCATCG, with 0.179 ± 0.0324 E-score.
Turning to ATCCCGTG, the binding signal stood at 0.228 ± 0.0211 E-score.
Then GGCACCCC, with 0.158 ± 0.0472 E-score.
Then ACACCCGG, with 0.4824 ± 0.0027 E-score; and AAGTAATC, with 0.163 ± 0.0142 E-score.
Take TGTCGTAA: the binding signal stood at 0.163 ± 0.00414 E-score.
Then ACACCTTC, with 0.46 ± 0.0107 E-score.
As to TGCAGACA, the binding signal was found to be 0.167 ± 0.00968 E-score.
Regarding CGATACCC, the binding signal stood at 0.411 ± 0.012 E-score.
Take CACCCTAC: the binding signal was 0.387 ± 0.01 E-score.
With GTGTAGTA the figure was 0.464 ± 0.0137 E-score; with AAGGGATC, 0.194 ± 0.0447 E-score.
With CTTACACA the figure was 0.231 ± 0.0061 E-score; with AATCTGAC, 0.17 ± 0.00849 E-score.
Then GTGTTCAA, with 0.3855 ± 0.00337 E-score; and GCTTAACA, with 0.171 ± 0.0194 E-score.
Consider ACCGACAC, for which the binding signal stood at 0.425 ± 0.0144 E-score.
On to CGATACTC, for which the binding signal came to 0.211 ± 0.00408 E-score.
For CAACCCCA, the binding signal turned out to be 0.173 ± 0.00554 E-score.
Then AGTGTACA, with 0.418 ± 0.0292 E-score; and AACCCGGA, with 0.201 ± 0.0406 E-score.
Turning to AAAGTGTT, the binding signal came to 0.285 ± 0.0563 E-score.
ACTGGGCG: the binding signal is 0.192 ± 0.0152 E-score.
Then AACCAGTG, with 0.183 ± 0.00569 E-score; and CGGTGCGC, with 0.221 ± 0.0195 E-score; and CACTCAAG, with 0.264 ± 0.00106 E-score.
On to ATGACACA, for which the binding signal was 0.275 ± 0.0196 E-score.
For CAGTATCA, the binding signal turned out to be 0.2 ± 0.0287 E-score.
Then ACCTCACG, with 0.153 ± 0.0322 E-score; and AAGACACC, with 0.4713 ± 0.00312 E-score.
For ACCCCATG, the binding signal was found to be 0.226 ± 0.0299 E-score.
Then ATACACCC, with 0.46 ± 0.00688 E-score; and CGTGGTGC, with 0.187 ± 0.0118 E-score; and CCCGTGTA, with 0.453 ± 0.00915 E-score.
With ACCACCCC, the binding signal was 0.249 ± 0.0234 E-score.
For the sequence ACACTATC, the binding signal is 0.342 ± 0.0149 E-score.
Consider CGACACTA, for which the binding signal was found to be 0.41 ± 0.00325 E-score.
CACGTGCC: the binding signal was found to be 0.225 ± 0.0142 E-score.
Then AAACACCT, with 0.419 ± 0.00791 E-score; and CCCCCAGG, with 0.213 ± 0.0301 E-score.
For GAGTATAC, the binding signal came out at 0.157 ± 0.0409 E-score.
With ACCCGGAT the figure was 0.301 ± 0.0466 E-score; with AGCACCAG, 0.247 ± 0.0221 E-score; with AGGGGGTA, 0.358 ± 0.00366 E-score.
Then CGTGTCCA, with 0.4 ± 0.0263 E-score; and CGTGTTAG, with 0.38 ± 0.00955 E-score; and AAACGTGT, with 0.303 ± 0.054 E-score.
In the case of CACCCACG, the binding signal stood at 0.275 ± 0.0113 E-score.
On to GTGTATTA, for which the binding signal came to 0.401 ± 0.0189 E-score.
Then ACATACCC, with 0.17 ± 0.00441 E-score; and TACTAACA, with 0.185 ± 0.0552 E-score; and GAGGGTGC, with 0.237 ± 0.0114 E-score.
With GTCGACAC the figure was 0.4143 ± 0.00159 E-score; with GGGATCAC, 0.2771 ± 0.000933 E-score; with CACCCTTA, 0.263 ± 0.0167 E-score.
Take GGGGTACA: the binding signal was found to be 0.329 ± 0.00694 E-score.
Turning to CACCGCAC, the binding signal amounted to 0.333 ± 0.0118 E-score.
With ACACTAGT the figure was 0.389 ± 0.00685 E-score.
With GCGCACCC the figure was 0.236 ± 0.0394 E-score; with ACCGGGGG, 0.238 ± 0.00986 E-score; with GATACACA, 0.191 ± 0.024 E-score.
Take ACACCGAA: the binding signal worked out at 0.4689 ± 0.000997 E-score.
With ACCCCTTC the figure was 0.2425 ± 0.00198 E-score; with CAGTGTAA, 0.42 ± 0.0273 E-score.
Then ACACGTCG, with 0.323 ± 0.0129 E-score; and ACCCTAAC, with 0.154 ± 0.00793 E-score.
Then GAGGTATA, with 0.18 ± 0.0163 E-score; and AACAGGTG, with 0.327 ± 0.0196 E-score; and CACCATCC, with 0.252 ± 0.00467 E-score.
On to GGCGTGTA, for which the binding signal came out at 0.4378 ± 0.00204 E-score.
Regarding CGTGTGGA, the binding signal turned out to be 0.159 ± 0.00165 E-score.
Then GGAGAATA, with 0.193 ± 0.0325 E-score; and CCGCACAC, with 0.303 ± 0.0285 E-score; and GCACGACA, with 0.2099 ± 0.000516 E-score.
As for CCGAGACA, the binding signal came to 0.274 ± 0.00602 E-score.
For the sequence TACACGTA, the binding signal was found to be 0.355 ± 0.0208 E-score.
For the sequence CCCTACCA, the binding signal turned out to be 0.167 ± 0.0194 E-score.
Then CCCCGAAA, with 0.168 ± 0.0462 E-score.
Then CGACACGA, with 0.421 ± 0.0189 E-score; and CAGGGTAC, with 0.162 ± 0.0178 E-score.
Turning to CCCCACAG, the binding signal worked out at 0.172 ± 0.025 E-score.
As for CGCGTGTA, the binding signal amounted to 0.43 ± 0.00692 E-score.
Then ACAACCCC, with 0.207 ± 0.03 E-score; and ACGGGATC, with 0.197 ± 0.0102 E-score; and ACTCCCGC, with 0.253 ± 0.0194 E-score.
Then AACCCAGA, with 0.214 ± 0.0243 E-score.
Then CACCATAC, with 0.3492 ± 0.0017 E-score.
Take CAGATTCG: the binding signal stood at 0.161 ± 0.0252 E-score.
With ACACACGG the figure was 0.301 ± 0.0255 E-score.
Turning to AGAAGGGG, the binding signal was 0.223 ± 0.00875 E-score.
As for ACACTCGC, the binding signal is 0.385 ± 0.0258 E-score.
Then ACGACACA, with 0.273 ± 0.0776 E-score; and GGAGTCCC, with 0.171 ± 0.00561 E-score; and CAGTCACA, with 0.1706 ± 0.000283 E-score.
With GGGTCCAA the figure was 0.218 ± 0.025 E-score; with CTGCGACA, 0.195 ± 0.00854 E-score; with AGGTGTGA, 0.4098 ± 0.00286 E-score.
Consider ACCCCGGG, for which the binding signal came to 0.302 ± 0.0198 E-score.
Regarding CACCCCTG, the binding signal worked out at 0.351 ± 0.0108 E-score.
Consider CGCACACA, for which the binding signal was found to be 0.16 ± 0.0759 E-score.
With AAGACACT the figure was 0.3744 ± 0.00267 E-score.
With CCCACACG, the binding signal worked out at 0.2877 ± 0.0011 E-score.
With CCGTGACA the figure was 0.307 ± 0.00911 E-score.
With ACACGAAT the figure was 0.31 ± 0.00916 E-score; with GGTACACC, 0.4848 ± 0.00354 E-score; with ACTGTGTC, 0.155 ± 0.074 E-score.
Consider ACACCATA, for which the binding signal was determined as 0.459 ± 0.00633 E-score.
Then CACTCGGC, with 0.237 ± 0.0125 E-score; and CCCGCACC, with 0.197 ± 0.0395 E-score.
Then AGACCCCT, with 0.155 ± 0.0162 E-score; and GTATGGTA, with 0.159 ± 0.00206 E-score.
Then CGTTTACA, with 0.154 ± 0.0251 E-score; and CCCGCTGA, with 0.159 ± 0.0401 E-score.
With ATCCCCCG, the binding signal was determined as 0.266 ± 0.0176 E-score.
As to TGTAAGAA, the binding signal came out at 0.294 ± 0.0277 E-score.
With CACCCCAC the figure was 0.355 ± 0.0406 E-score.
Turning to CCGACTCG, the binding signal was 0.159 ± 0.0511 E-score.
On to ACTCCGGA, for which the binding signal was 0.204 ± 0.0189 E-score.
Then AACGTACA, with 0.185 ± 0.0191 E-score; and CTGTGTAC, with 0.229 ± 0.0232 E-score; and ACGCCCCC, with 0.19 ± 0.00645 E-score.
Then ACATGGGT, with 0.209 ± 0.0274 E-score; and AGTGTAAG, with 0.415 ± 0.026 E-score; and TGATACCA, with 0.325 ± 0.0116 E-score.
Then GTGTCGGA, with 0.454 ± 0.0132 E-score; and GGCACACA, with 0.179 ± 0.0131 E-score; and GTATACCA, with 0.152 ± 0.0219 E-score.
With TGTACCAA, the binding signal was 0.164 ± 0.0254 E-score.
With CACACGTA the figure was 0.262 ± 0.0227 E-score; with ACACTTGA, 0.376 ± 0.0165 E-score.
As to AGACCCTA, the binding signal came to 0.195 ± 0.0142 E-score.
With AAGCACCG the figure was 0.175 ± 0.0203 E-score.
With ACACCCAG the figure was 0.4602 ± 0.00339 E-score.
Take GGGTGTAC: the binding signal was 0.4828 ± 0.00134 E-score.
As to AACACCAC, the binding signal stood at 0.4833 ± 0.00244 E-score.
With CGTGTCTC, the binding signal came out at 0.338 ± 0.00573 E-score.
With CCTACACA the figure was 0.18 ± 0.0508 E-score.
With CCCCGGAC, the binding signal turned out to be 0.152 ± 0.0324 E-score.
Consider CTGGTGTA, for which the binding signal was determined as 0.4837 ± 0.00053 E-score.
Turning to GCCGATCC, the binding signal is 0.19 ± 0.00748 E-score.
With CACGAGAA the figure was 0.2024 ± 0.00175 E-score; with CACGTGTC, 0.398 ± 0.00923 E-score; with AAACACGA, 0.324 ± 0.0263 E-score.
Turning to CAGGATAC, the binding signal was 0.168 ± 0.0209 E-score.
Then CTTTCACA, with 0.24 ± 0.00834 E-score.
Then ACGCCGCC, with 0.153 ± 0.0249 E-score; and CTAAACAC, with 0.364 ± 0.00812 E-score.
On to GGGGTGTA, for which the binding signal was 0.4856 ± 0.000757 E-score.
Then AGGCAGGA, with 0.158 ± 0.0089 E-score; and CACCATTA, with 0.266 ± 0.00672 E-score.
In the case of CACTCGCA, the binding signal came to 0.264 ± 0.0114 E-score.
Consider ATTCGGGG, for which the binding signal amounted to 0.1763 ± 0.00138 E-score.
